Screens (PubChem)
Measles CPE – protection of cells from measles virus. Measles virus-infected cells, CPE protection, absorbance. protection (pct of control), % at 4 µM. 140,000 tested, 1.5% active. AID 841; in the data active = protection mostly above about 24%, no sharp cut-off; inactive = mostly below about 26%
ROMK primary – modulators of human ROMK potassium channel. P48048. Tet-inducible ROMK, thallium flux fluorescence; actives lie on both sides. B-score at 10 µM. 130,000 tested, 2% active;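 active = signal ratio slope over the read window, or its plate-corrected B-score, at least 3 SD from the plate mean, either direction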;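 also: B-score of the F/F0 ratio slope over 7 to 12 s after thallium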
Target sequence (P48048 whole entry, looked up): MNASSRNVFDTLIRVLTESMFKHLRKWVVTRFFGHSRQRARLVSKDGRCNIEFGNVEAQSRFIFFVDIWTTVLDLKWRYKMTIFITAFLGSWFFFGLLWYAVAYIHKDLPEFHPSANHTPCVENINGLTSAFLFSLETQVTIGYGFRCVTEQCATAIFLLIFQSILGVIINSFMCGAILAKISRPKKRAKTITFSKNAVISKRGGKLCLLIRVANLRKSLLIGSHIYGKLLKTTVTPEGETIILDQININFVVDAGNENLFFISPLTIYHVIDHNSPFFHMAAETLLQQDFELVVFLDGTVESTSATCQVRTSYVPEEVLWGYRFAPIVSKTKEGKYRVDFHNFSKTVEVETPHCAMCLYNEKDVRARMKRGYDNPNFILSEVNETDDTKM
SDO1 yeast rescue – compounds rescuing growth of sdo1-depleted yeast, bone marrow failure model; z-score at 10 µM; AID 817; 140,000 tested, 0.21% active; S. cerevisiae sdo1-depleted JHY4D growth rescue, OD600 30 h; active compounds read high; pdr5 snq2 efflux-pump mutant strain;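 active = z-score above 3 at both the 24 hr and the 30 hr optical density reads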;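 also: z-score against mean and SD of all compound wells on the same plate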
INS promoter inh – TRM-6 insulin promoter activity inhibition; TRM-6 cells (human fetal islet line), insulin promoter-eGFP reporter, imaging; reporter expression induced with tamoxifen; inhibition, % at 2 µM; 130,000 tested, 0.9% active;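 active = inhibition above the mean plus 3 SD, with well images judged a real hit on visual review, cut at about 60% in these data, passing the limit was not always enough; inconclusive = inhibition over the cutoff but images rejected on review; inactive = inhibition not above the cutoff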
ROMK hit retest – human ROMK channel modulation, retest confirmation; shares compounds with ROMK primary; ROMK thallium flux, fluorescence ratio; active compounds read low; normalized thallium flux (F/F0 slope) at 10 µM; 3,000 tested, 54% active; AID 1917;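 active = Flux at 10 µM at least 3 SD below or above vehicle control mean in one or both replicates; inconclusive = no clear call, values can overlap the other calls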
* = called active by the depositor. In the library only some 3% were active in any assay of this set; here they are far more common.

For CCCCOc1ccc(CSCCN=C(N)N)cc1 the results were ROMK primary -3.4* and ROMK hit retest 0.054*.
`CCn1c(COc2ccc(OC)cc2)nnc1SCc1nc2ccccc2c(=O)[nH]1` gave ROMK primary 0.7 and INS promoter inh 27.
`CCOC(=O)CSC1=C(C#N)C(c2ccccc2OCC)C(C#N)C(=O)N1` (configuration not stated) gave Measles CPE 2, ROMK primary 3.2*, SDO1 yeast rescue -0.01 and ROMK hit retest 0.085.
For COc1cc(CC(=O)OCC(=O)Nc2sccc2C(N)=O)cc(OC)c1OC the results were ROMK primary -2.5, INS promoter inh 91* and ROMK hit retest 0.062*.
Screening COc1ccc(C(=O)NC(=S)NCc2ccco2)cc1 returned ROMK primary 0.3.
CCOc1ccccc1N(CC(=O)N1CCOCC1)S(=O)(=O)c1ccc(SC)cc1 was read as Measles CPE 7, ROMK primary -7.4*, SDO1 yeast rescue -0.49, INS promoter inh -388 and ROMK hit retest 0.034*.
Screening Cc1cccc(Cl)c1OCCCCn1ccnc1 returned Measles CPE 10, SDO1 yeast rescue 0.75 and INS promoter inh 20.
For CC(C)NC(=O)/C(C#N)=C/c1ccc(N(C)C)o1 the results were ROMK primary -7.4* and ROMK hit retest 0.047*.
S=c1[nH]nc(CSc2nc3ccccc3s2)n1C1CCCCC1 was read as Measles CPE 43, SDO1 yeast rescue -1.8 and INS promoter inh 0.
CCN(CCNC(=O)C1CCCN(Cc2nc(-c3ccc(OC)cc3)oc2C)C1)c1ccccc1 (configuration not stated) was read as Measles CPE 5, ROMK primary -3.9*, SDO1 yeast rescue -1.8 and ROMK hit retest 0.059*.
For CCN(CC)S(=O)(=O)c1cccc(-c2nnc(SCC(=O)NC3CCCCCCC3)n2N)c1 the results were Measles CPE 5, ROMK primary -0.38, SDO1 yeast rescue 1.8 and INS promoter inh 4.
`O=C(NC1CCCCCCC1)C1c2ccccc2C(=O)N1Cc1ccco1` (configuration not stated) gave Measles CPE 14, SDO1 yeast rescue -0.26, INS promoter inh 3 and ROMK hit retest inconclusive.
For CO/N=C/c1ccc(N2CCCC2)c([N+](=O)[O-])c1 the results were ROMK primary -0.57 and INS promoter inh 36.
For CCOc1ccc(/C=N/NC(=O)CN2CCCCCCC2)cc1 the results were ROMK primary -0.76 and INS promoter inh 54.
Screening Cc1ccc([N+](=O)[O-])c(OCCn2cnc3ccccc32)c1 returned ROMK primary -3* and ROMK hit retest inconclusive.
Nc1[nH]c(N=NC(=O)c2ccccc2)c2ccccc12 was read as Measles CPE 19, ROMK primary 1.4, SDO1 yeast rescue 0.41 and INS promoter inh 11.
`CCCc1nnc(SCC(=O)N2CCOCC2)n1C` gave Measles CPE 4, SDO1 yeast rescue 1.5 and INS promoter inh -153.
`CCc1cc(OCCCCNCc2ccccc2)ccc1Cl` gave Measles CPE 2, ROMK primary -3.6*, SDO1 yeast rescue -1.6, INS promoter inh 26 and ROMK hit retest 0.054*.
For NC/C(=N\O)c1ccc(Cl)cc1Cl the results were Measles CPE 10, ROMK primary -4.5*, SDO1 yeast rescue 0.03, INS promoter inh 47 and ROMK hit retest 0.056*.
For CCNC(=S)N1CCC(NC(=O)C2CCCCC2)CC1 the results were Measles CPE 2, SDO1 yeast rescue 0.67 and INS promoter inh 0.
CN1/C(=C/C=C(C#N)C#N)C=Cc2ccccc21 was read as ROMK hit retest 0.047*.
For Cc1ccc2oc(C(Cl)(Cl)Cl)cc(=O)c2c1 the results were Measles CPE 4, ROMK primary -1.1 and SDO1 yeast rescue -2.2.
Screening Cc1cccc(COCC(Cc2ccccc2)N2CCN(C(=O)c3cccc(Cl)c3)CCC2=O)c1 (configuration not stated) returned Measles CPE 5, ROMK primary -2.9*, SDO1 yeast rescue 0.08, INS promoter inh 14 and ROMK hit retest 0.054*.
COC(=O)C1=C(C(=O)OC)[C@@H]2N(Cc3ccccc3)c3ccccc3[C@@]23C[C@@H](C(=O)OC)N(C(=O)CC(C)C)C3=N1 was read as ROMK hit retest inconclusive.
`CCOC(=O)c1c(-c2ccccc2)oc2ccc(OCC)cc12` gave Measles CPE 18, ROMK primary -0.78, SDO1 yeast rescue -0.1 and INS promoter inh 25.
For COc1cccc(N(CC(=O)N/N=C(\C)c2cccs2)S(C)(=O)=O)c1 the results were Measles CPE 3, ROMK primary -0.61, SDO1 yeast rescue -0.08 and INS promoter inh -17.
Screening C=CCNc1sc(C(=O)c2ccc(Br)s2)c(N)c1C#N returned Measles CPE 3, ROMK primary -3.6*, SDO1 yeast rescue 1.3 and ROMK hit retest 0.056*.
`Cc1nc(CN2CCN(C(=O)c3ccc(Br)cc3)CC2)cs1` gave Measles CPE 20, SDO1 yeast rescue -0.32 and INS promoter inh 36.
Screening Cc1cccc(OCCCN2CCCCCC2)c1 returned Measles CPE 8, ROMK primary 3.2*, SDO1 yeast rescue -0.47, INS promoter inh -3 and ROMK hit retest 0.073.
For COC(=O)[C@@]1(Cc2ccc(OC)cc2)[C@H]2c3cc(C(=O)N(C)C)n(CCc4ccc(OC)c(Br)c4)c3C[C@H]2CN1C(=O)c1ccccc1 the results were Measles CPE 26, ROMK primary -3.8*, SDO1 yeast rescue -0.62, INS promoter inh 5 and ROMK hit retest 0.065*.
For CC1=C(C)CS(=O)N(S(=O)(=O)c2ccccc2)C1 (configuration not stated) the results were Measles CPE 8, ROMK primary -5.5*, SDO1 yeast rescue -0.9, INS promoter inh 29 and ROMK hit retest 0.047*.
Screening Cc1cc(-c2nn(-c3ccccc3F)cc2CN2CCN(c3ccncc3)CC2)c(C)s1 returned ROMK primary -3.1* and ROMK hit retest 0.064*.
`COCCOC(=O)c1c(NC(=O)CN2c3ccccc3CC2C)sc(C(N)=O)c1C` (configuration not stated) gave ROMK primary 2.2* and ROMK hit retest inconclusive.
Screening COc1ccc(OC)c(NC(=O)c2nnn(CCc3ccccc3)c2N)c1 returned Measles CPE 4 and SDO1 yeast rescue 0.01.
For CCOC(=O)N1CCC(c2nc3ccccc3[nH]2)CC1 the results were Measles CPE 18 and SDO1 yeast rescue -0.08.
CN(C)c1ccnc2c[cH-]cc12.[Fe].c1ccc(-[c-]2[c-](-c3ccccc3)[c-](-c3ccccc3)[c-](-c3ccccc3)[c-]2-c2ccccc2)cc1 (configuration not stated) was read as ROMK hit retest 0.066*.
